TRHR agonist – qHTS for Small Molecule Agonists and Allosteric Enhancers of Human TRH Receptor: Primary Screen for Agonists; Thyrotropin-releasing hormone receptor (Homo sapiens), P34981; TRHR cells, calcium flux fluo-8, FDSS agonist mode; activation, % at 2 µM; 360,000 compounds, 0.18% hits; AID 493084, 2011; note: 0% is about no effect
Target sequence (P34981 whole entry, looked up): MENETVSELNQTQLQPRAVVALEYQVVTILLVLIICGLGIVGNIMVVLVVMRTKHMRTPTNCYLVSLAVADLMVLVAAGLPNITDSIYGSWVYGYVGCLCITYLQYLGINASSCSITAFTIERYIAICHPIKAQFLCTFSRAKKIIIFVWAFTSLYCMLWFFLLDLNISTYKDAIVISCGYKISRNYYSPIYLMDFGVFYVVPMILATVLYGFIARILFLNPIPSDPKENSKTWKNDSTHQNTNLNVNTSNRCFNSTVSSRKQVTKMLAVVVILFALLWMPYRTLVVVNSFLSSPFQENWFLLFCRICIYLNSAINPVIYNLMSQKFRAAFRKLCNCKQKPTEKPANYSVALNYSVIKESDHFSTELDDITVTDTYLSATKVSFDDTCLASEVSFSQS
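Agonist-mode FDSS calcium read (Ex 480/Em 530, 1 s cycles) in 1536-well TRHR cells with fluo-8 dye, after 10-cycle baseline and 23 nL compound addition; TRH at EC20 (10 nM final) added afterwards for the enhancer phase.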
TRHR enhancer – qHTS for Small Molecule Agonists and Allosteric Enhancers of Human TRH Receptor: Primary Screen for Enhancers; enhancement, % at 2 µM; AID 493056, 2011; TRHR cells, fluo-8 calcium fluorescence, EC20 TRH enhancement; Thyrotropin-releasing hormone receptor (Homo sapiens), P34981; 360,000 compounds, 0.66% hits; in the data active = enhancement above about 30%; note: 0% is about no effect
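Enhancer read-out: after compound pinning and an initial kinetic agonist-mode read, an EC20 of TRH (10 nM final) was injected and fluo-8 calcium signal (Ex 480/Em 530) followed at 1 s/cycle for 100 cycles in TRHR-expressing cells.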
D1 antag – Antagonist of Human D 1 Dopamine Receptor: qHTS. AID 504652, 2011. activity change, negative = inhibition, % at 10 µM. D(1A) dopamine receptor (Homo sapiens), P21728. 360,000 compounds, 3.2% hits. HEK293 TREx D1 cells, calcium flux, dopamine EC80; hits give low values; in the data active = activity change below about -30%; note: % is set by controls: 0 for no effect and ±100 for the full control effect
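HEK293 T-REx cells expressing inducible, force-coupled D1 receptor; no-wash Ca dye, 30–90 min RT. Cmpd → 180 s read at 1 Hz → EC80 DA → 180 s read.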
D1 ag – Allosteric Agonists of the Human D1 Dopamine Receptor: qHTS. activation, % at 2 µM. HEK293 T-REx D1 cells, calcium flux, agonist mode. AID 504660, 2011. 360,000 compounds, 1% hits; note: 0% is about no effect
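Inducible HEK293 T-REx D1 cells, force-coupled to calcium signalling, were plated at 4000 cells/well with tetracycline and held overnight at 30 C. After no-wash calcium dye loading, compound-evoked calcium rise over 180 s flagged agonists.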
D1 potentiator – Potentiators of Human D1 Dopamine Receptor: qHTS; HEK293 TREx D1 cells, calcium flux, dopamine EC20 potentiation; potentiation, % at 10 µM; 360,000 compounds, 0.036% hits; AID 504651, 2011; in the data active = potentiation above about 30%; note: 0% is about no effect
Numbers without * were called inactive; · = not tested or not shown; ! = a repeat was not active. Most compounds without a hit are left out; they make up all but 4.6% or so of the library. Cut-off read from the data, not from the text of the source, unless noted: active = activation above about 30%; inactive = the rest.

SMILES	TRHR agonist	TRHR enhancer	D1 antag	D1 ag	D1 potentiator
CN(C(=O)c1nn(C)c2c1COc1ccccc1-2)c1cccc(C(F)(F)F)c1	0	-8	-2	-1	2
COc1ccc(-n2cc(C(=O)N(C)c3cc(C)ccc3OC)c3ccccc3c2=O)cc1	0	2	0	7	-2
O=C(c1ccccc1Cl)N1CCc2ccccc2C1	0	-3	-4	0	0
COc1ccc(CCn2c(=N)c(C(=O)NC3CCCC3)cc3c(=O)n4ccccc4nc32)cc1	-1	5	-32*	0	-3
N#CNC(=Nc1cccc(F)c1)SCc1cccc(F)c1	2	-4	-32*	23	-6
Cn1c(=O)c2sccc2n2c(CCCC(=O)Nc3ccc(Oc4ccc(Cl)cc4)cc3)nnc12	0	0	2	3	-6
CCCCNC(=O)CNC(=S)N(Cc1ccccc1F)C1CCCCC1	-1	-1	-37*	0	-3
C/C(N)=C(/C#N)C(=O)COC(=O)c1ccccc1O	0	-2	16	5	-6
CCOC(=O)Cn1c(=N)n(CCOc2cccc(C)c2)c2ccccc21	0	0	-3	14	-2
CCC(C)NS(=O)(=O)c1ccc(NC(=O)c2ccc([N+](=O)[O-])cc2Cl)cc1 (stereo not drawn)	1	-6	-31*	4	-4
O=C(CN1C(=O)CSc2ccc(C(F)(F)F)cc21)Nc1ccccc1	3	-3	-5	30*	-3
Cc1cc(C)cc(NS(=O)(=O)c2ccc(-c3cc(C)no3)cc2)c1	0	0	-6	4	2
Cc1ccc(Cn2c(=O)c3ccccc3n3c(-c4ccccc4)nnc23)cc1	1	-3	1	3	-2
CCOCCCN1C(=O)CN(C2CCCCCC2)C(=O)C1c1ccc(OCC)c(OC)c1 (stereo not drawn)	0	9	3	-4	1
O=C(NCCn1cc(SCc2ccccc2F)c2ccccc21)c1cccs1	1	-6	5	2	-6
CCOC(=O)c1c(NC(=O)CCCOc2ccccc2C)sc2c1CCC(C)C2 (stereo not drawn)	0	33*	-1	2	-1
Cc1csc(C2=C(O)CN(CCc3ccccc3)C2=N)n1	0	3	-40*	0	-10
COc1cccc(-c2cc(C(F)(F)F)n3nc(C)c(-c4ccccc4)c3n2)c1	1	4	16	6	0
Cc1ccc(/C=c2\sc3n(c2=O)CN(c2ccc(Br)cc2)CN=3)o1	0	-9	-39*	0	-11
C=CCC(=O)OCC(=O)Nc1ccc(Oc2ccccc2)cc1	0	-9	-35*	3	-9
CCN(C(=O)c1cn(-c2ccc(OC)cc2)c(=O)c2ccccc12)c1cccc(Cl)c1	1	22	-3	6	-1
CCOc1ccc(NC(=O)COc2ccc(C(=O)NCC3CCCO3)cc2OC)cc1 (stereo not drawn)	1	4	-37*	2	12
COc1cccc(NC(=O)Cn2c(=O)n(CCC(=O)NCc3ccccc3OC)c(=O)c3ccccc32)c1	-2	-11	-2	5	0
CC(C)(C)c1ccc(C(=O)CCCSC2=C(C#N)C(c3ccco3)C3=C(CCCC3=O)N2)cc1 (stereo not drawn)	0	1	-10	6	-3
CCc1ccc(CNC(=O)c2ccc(Cn3c(=O)c4cccn4c4cccnc43)cc2)cc1	0	3	-6	1	-1
SMILES	TRHR agonist	TRHR enhancer	D1 antag	D1 ag	D1 potentiator
Cc1ccc(NC(=O)Cc2sc(C)nc2-c2ccc(C)cc2)cc1	-1	5	-35*	1	-11
O=C(NCCS(=O)(=O)N1CCN(c2ccccc2F)CC1)C(c1ccccc1)c1ccccc1	0	2	11	5	-1
O=C(CCOc1ccccc1)Nc1ccccc1[N+](=O)[O-]	0	1	12	1	1
Cc1ccc(C)c(NC(=O)CSc2cn(CC(=O)N3CCCCC3)c3ccccc23)c1	0	6	5	5	2
COc1ccc(C2SCCN2C(=S)Nc2cccc(C(F)(F)F)c2)cc1 (stereo not drawn)	0	14	-36*	56*	-9
Cc1ccc(Sc2cc(C(=O)NCCCN(C)C)c3ccccc3n2)cc1	-2	-1	-10	34*	-2
CCOC(=O)c1ccc(NC(=O)CCn2c(=O)c3cccn3c3ccccc32)cc1	-1	1	-16	86*	24
COc1ccc(CCN2CCC(CNC(=O)c3cnn(-c4ccc(C)cc4)c3C3CCN(C(=O)OC(C)(C)C)CC3)CC2)cc1	-1	13	-29	58*	-7
Cc1cccc(N2CCN(S(=O)(=O)c3ccc4c(c3)CC(=O)N4C)CC2)c1C	0	2	-30*!	9	-5
Cc1[nH]c2ccc(F)cc2c(=O)c1SC(F)(F)C(F)F	0	-8	-42*	20	-1
CCCCn1c(CCc2ccccc2)nc2cc3[nH]c(=O)c(C(C)C)nc3cc21	0	-1	-82*	2	-17
CN(C(=O)COC(=O)c1ccc(-c2ccc(O)cc2)cc1)C1CCS(=O)(=O)C1 (stereo not drawn)	0	3	-46*	4	-4
COc1ccccc1-c1noc(-c2ccccc2)n1	-2	-2	18	-1	4
CN1CCN(c2ccc(-c3cc(O)c4ncccc4c3)cc2)CC1	0	-1	1	6	-2
O=C(Nc1ccc2c(c1)OCO2)C1CCCCC1	0	0	3	5	0
CCC(CC)C(=O)Nc1cccc(-c2ccc3nncn3n2)c1	5	31*	5	1	-3
O=C(Nc1ccccc1C(=O)OCc1cc(=O)n2nc(C3CC3)sc2n1)c1cccc(Cl)c1	0	-1	6	-1	2
CCc1ccc(NC(=O)Cn2cnc3nc4c(cc3c2=O)CCCC4)cc1	-1	15	-32*	6	-3
CCS(=O)(=O)N1CCc2cc(C(=O)Nc3cc(C(F)(F)F)ccc3Cl)ccc21	1	1	7	2	6
CCOc1ccc(N(C(C)C(=O)NCCSc2ccc(Cl)cc2)S(C)(=O)=O)cc1 (stereo not drawn)	4	-11	-1	17	-2
CCOc1cc(C)c(Cl)cc1S(=O)(=O)N1CCCC1	-1	-3	-10	1	-4

Screening data as filed in PubChem BioAssay.
